About 8,800 targets were measured; listed, in parts, are those with a hit and a random draw of the rest. About 0.5% of all pairs of compound and target were hits.
Key:
Assay in all cases: log2 fold change, soluble protein after heating vs DMSO (PISA); higher = thermal stabilisation; K562 lysate, 10 uM; active = over 0.2 and 3.5 SD of the protein, either way, in both replicates (recomputed)
nilotinib = compound: Cc1cn(-c2cc(NC(=O)c3ccc(C)c(Nc4nccc(-c5cccnc5)n4)c3)cc(C(F)(F)F)c2)cn1 [nilotinib]
Procedure, shortened: (§1)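 Soluble protein was defined as the supernatant remaining after 21,000xg for 90 min, following pooling of heated aliquots and adjustment to 0.5% NP-40 at 4°C. Before that, crude K562 extract at 1 mg/mL protein in PBS pH 7.4 with 1 mM MgCl2 was treated with 10 μM compound for 30 min and heated for 3 min across 48°C-58°C. Quantification used TMTpro 16plex LC-MS/MS with channel sums equalised, and values are log-two fold changes in thermal stability relative to solvent controls from duplicates.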

[1] = compound: Cc1nc(Nc2n[nH]c3c2CN(C(=O)N[C@H](CN(C)C)c2ccccc2)C3(C)C)c2sccc2n1
Procedure, shortened: as §1

dasatinib = compound: Cc1nc(Nc2ncc(C(=O)Nc3c(C)cccc3Cl)s2)cc(N2CCN(CCO)CC2)n1 [dasatinib]
Procedure, shortened: as §1

[2] = compound: Cc1ncc(-c2ccnc(Nc3ccc(S(C)(=O)=O)cc3)n2)n1C(C)C
Procedure, shortened: as §1

[3] = compound: Cn1cc(-c2ccc3c(c2)CCN3C(=O)Cc2cccc(C(F)(F)F)c2)c2c(N)ncnc21
Procedure, shortened: as §1

quisinostat = compound: Cn1cc(CNCC2CCN(c3ncc(C(=O)NO)cn3)CC2)c2ccccc21 [quisinostat]
Procedure, shortened: as §1

tipifarnib = compound: Cn1cncc1[C@@](N)(c1ccc(Cl)cc1)c1ccc2c(c1)c(-c1cccc(Cl)c1)cc(=O)n2C [tipifarnib]
Procedure, shortened: as §1

[4] = compound: NC(=O)Nc1cc(-c2cccc(F)c2)sc1C(=O)N[C@H]1CCCNC1
Procedure, shortened: as §1

[5] = compound: NC(=O)c1cnc(N[C@@H]2CCCC[C@@H]2N)nc1Nc1cccc(-n2nccn2)c1
Procedure, shortened: as §1

[6] = compound: NC1(c2ccc(-c3nc4ccn5c(=O)[nH]nc5c4cc3-c3ccccc3)cc2)CCC1
Procedure, shortened: as §1

Measured: log2 fold change

PIK3C3 (UniProt Q8NEB9)
inactive: nilotinib -0.001 | [1] -0.011 | dasatinib -0.05 | [2] 0.062 | [3] -0.025 | quisinostat -0.022 | tipifarnib -0.054 | [4] 0.027 | [5] 0.04 | [6] -0.008

PPP4R2 (UniProt Q9NY27)
inactive: nilotinib 0.012 | [1] 0.018 | dasatinib 0.029 | [2] 0.005 | [3] -0.028 | quisinostat -0.009 | tipifarnib -0.042 | [4] -0.011 | [5] 0.009 | [6] -0.01

PRAME (UniProt P78395)
Sequence of UniProt P78395 (P78395 whole entry, looked up): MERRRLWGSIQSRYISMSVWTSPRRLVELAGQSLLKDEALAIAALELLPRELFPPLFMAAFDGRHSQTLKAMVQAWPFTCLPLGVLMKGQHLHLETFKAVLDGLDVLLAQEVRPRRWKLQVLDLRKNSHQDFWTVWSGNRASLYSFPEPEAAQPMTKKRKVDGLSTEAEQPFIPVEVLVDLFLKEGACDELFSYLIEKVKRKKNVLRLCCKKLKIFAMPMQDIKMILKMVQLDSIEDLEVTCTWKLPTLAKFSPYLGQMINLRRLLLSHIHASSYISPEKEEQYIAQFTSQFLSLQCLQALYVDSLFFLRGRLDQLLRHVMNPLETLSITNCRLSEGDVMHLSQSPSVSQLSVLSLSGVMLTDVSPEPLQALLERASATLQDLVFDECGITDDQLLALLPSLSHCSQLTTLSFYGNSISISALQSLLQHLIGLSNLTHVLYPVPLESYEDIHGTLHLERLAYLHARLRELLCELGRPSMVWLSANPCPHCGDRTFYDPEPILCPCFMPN
inactive: nilotinib 0.028 | [1] 0.005 | dasatinib -0.004 | [2] 0.001 | [3] -0.017 | quisinostat -0.081 | tipifarnib -0.007 | [4] 0.053 | [5] -0.01 | [6] -0.006

PPIL3 (UniProt Q9H2H8)
inactive: nilotinib 0.121 | [1] 0.023 | dasatinib -0.049 | [2] 0.176 | [3] -0.032 | quisinostat 0.017 | tipifarnib -0.028 | [4] -0.025 | [5] -0.054 | [6] -0.051

PPP2R5C isoform 4 (UniProt Q13362)
inactive: nilotinib -0.012 | [1] -0.005 | dasatinib 0.031 | [2] -0.002 | [3] 0.017 | quisinostat -0.126 | tipifarnib 0.021 | [4] 0.079 | [5] -0.013 | [6] -0.04

PRKCSH isoform 2 (UniProt P14314)
Sequence of UniProt P14314 (P14314 whole entry, looked up): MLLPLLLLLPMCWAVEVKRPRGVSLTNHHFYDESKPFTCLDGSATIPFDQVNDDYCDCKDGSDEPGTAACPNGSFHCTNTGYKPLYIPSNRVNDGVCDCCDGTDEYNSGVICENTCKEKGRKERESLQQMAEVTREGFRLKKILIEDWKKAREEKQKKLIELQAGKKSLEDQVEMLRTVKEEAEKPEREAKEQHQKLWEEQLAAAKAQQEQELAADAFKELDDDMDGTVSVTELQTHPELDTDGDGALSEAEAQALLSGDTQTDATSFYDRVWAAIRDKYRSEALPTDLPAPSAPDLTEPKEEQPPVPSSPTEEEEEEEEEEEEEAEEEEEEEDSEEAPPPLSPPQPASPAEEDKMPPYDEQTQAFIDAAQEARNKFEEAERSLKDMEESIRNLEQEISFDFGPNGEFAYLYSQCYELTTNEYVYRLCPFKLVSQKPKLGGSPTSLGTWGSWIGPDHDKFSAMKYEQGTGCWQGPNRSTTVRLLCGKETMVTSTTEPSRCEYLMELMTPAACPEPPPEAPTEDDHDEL
inactive: nilotinib -0.004 | [1] 0.099 | dasatinib 0.088 | [2] 0.116 | [3] 0.003 | quisinostat -0.157 | tipifarnib -0.081 | [4] -0.079 | [5] 0.038 | [6] -0.192

PRC1 (UniProt O43663)
inactive: nilotinib 0.013 | [1] -0.008 | dasatinib -0.012 | [2] -0.007 | [3] 0.05 | quisinostat -0.035 | tipifarnib -0.011 | [4] 0.009 | [5] -0.002 | [6] -0.044

PICALM (UniProt H0YCY1)
inactive: [6] 0.013

PPP1R12B isoform 6 (UniProt O60237)
Sequence of UniProt O60237 (O60237 whole entry, looked up): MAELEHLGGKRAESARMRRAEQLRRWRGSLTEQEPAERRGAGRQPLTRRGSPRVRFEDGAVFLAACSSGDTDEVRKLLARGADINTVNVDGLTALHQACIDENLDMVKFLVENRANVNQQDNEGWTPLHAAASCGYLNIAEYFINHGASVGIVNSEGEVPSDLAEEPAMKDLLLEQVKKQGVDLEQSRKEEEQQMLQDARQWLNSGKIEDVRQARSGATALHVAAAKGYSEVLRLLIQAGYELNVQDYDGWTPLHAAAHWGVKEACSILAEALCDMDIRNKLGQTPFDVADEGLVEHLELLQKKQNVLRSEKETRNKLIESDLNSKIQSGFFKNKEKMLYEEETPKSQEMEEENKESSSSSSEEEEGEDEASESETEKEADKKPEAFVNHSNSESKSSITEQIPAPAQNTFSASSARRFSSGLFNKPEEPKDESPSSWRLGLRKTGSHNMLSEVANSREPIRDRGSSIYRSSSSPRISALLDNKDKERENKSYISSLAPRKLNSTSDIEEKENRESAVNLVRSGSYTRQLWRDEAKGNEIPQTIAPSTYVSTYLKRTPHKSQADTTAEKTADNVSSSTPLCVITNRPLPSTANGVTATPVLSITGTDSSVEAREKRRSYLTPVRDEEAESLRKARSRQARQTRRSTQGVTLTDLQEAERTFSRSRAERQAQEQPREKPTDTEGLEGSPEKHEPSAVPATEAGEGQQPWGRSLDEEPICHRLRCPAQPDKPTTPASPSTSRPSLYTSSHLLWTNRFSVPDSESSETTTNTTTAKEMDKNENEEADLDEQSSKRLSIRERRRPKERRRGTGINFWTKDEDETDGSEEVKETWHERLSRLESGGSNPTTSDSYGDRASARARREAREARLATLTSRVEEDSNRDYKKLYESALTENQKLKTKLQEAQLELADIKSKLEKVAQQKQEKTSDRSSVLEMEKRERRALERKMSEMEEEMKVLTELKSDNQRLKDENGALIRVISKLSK
inactive: dasatinib -0.065 | [3] 0.134 | [4] 0.006 | [5] 0.05 | [6] -0.075
active: quisinostat -0.531

PMS1 (UniProt P54277)
inactive: nilotinib -0.022 | [1] 0 | dasatinib -0.011 | [2] -0.001 | [3] 0.017 | quisinostat -0.086 | tipifarnib 0.058 | [4] 0.041 | [6] -0.029

PPP2R5C isoform 2 (UniProt Q13362)
inactive: nilotinib -0.028 | [1] 0.021 | dasatinib -0.02 | [2] -0.068 | [3] 0.028 | tipifarnib 0.028 | [4] -0.284 | [6] -0.051
active: quisinostat 0.347

PHOSPHO2 (UniProt C9JD35)
inactive: quisinostat 0.073 | [4] -0.102

PDIA4, A0A499FI48
inactive: dasatinib -0.004 | [3] 0.044 | quisinostat -0.02 | [4] 0.164

PIK3CG (UniProt P48736)
inactive: nilotinib 0.004 | [1] -0.022 | [2] 0.079 | [3] 0.097 | quisinostat -0.139 | tipifarnib 0.003 | [4] 0.013 | [6] -0.017

PRR4 (UniProt Q16378)
inactive: nilotinib 0.047 | [1] -0.145 | [2] -0.027 | tipifarnib 0.05 | [5] 0.032 | [6] 0.012

PCBP2 (UniProt F8VRH0)
inactive: nilotinib -0.221 | [1] -0.532 | [2] -0.063 | quisinostat 0.034 | tipifarnib -0.167 | [4] -0.059 | [5] 0.232 | [6] 0.003

PPME1 (UniProt Q9Y570)
inactive: dasatinib 0.032 | [3] -0.08 | [5] 0.048 | [6] 0.027

PPIC (UniProt P45877)
Sequence of UniProt P45877 (P45877 whole entry, looked up): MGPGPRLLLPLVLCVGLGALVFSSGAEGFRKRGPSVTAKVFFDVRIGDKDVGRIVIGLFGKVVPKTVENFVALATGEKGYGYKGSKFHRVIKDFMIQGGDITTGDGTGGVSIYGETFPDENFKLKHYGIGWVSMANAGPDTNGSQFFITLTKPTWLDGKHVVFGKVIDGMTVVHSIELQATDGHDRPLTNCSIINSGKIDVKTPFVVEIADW
inactive: nilotinib -0.112 | [1] 0.069 | dasatinib 0.037 | [2] -0.02 | [3] -0.036 | quisinostat -0.063 | tipifarnib 0.145 | [4] 0.206 | [6] -0.045

PIM1 isoform 2 (UniProt P11309)
Sequence of UniProt P11309 (P11309 whole entry, looked up): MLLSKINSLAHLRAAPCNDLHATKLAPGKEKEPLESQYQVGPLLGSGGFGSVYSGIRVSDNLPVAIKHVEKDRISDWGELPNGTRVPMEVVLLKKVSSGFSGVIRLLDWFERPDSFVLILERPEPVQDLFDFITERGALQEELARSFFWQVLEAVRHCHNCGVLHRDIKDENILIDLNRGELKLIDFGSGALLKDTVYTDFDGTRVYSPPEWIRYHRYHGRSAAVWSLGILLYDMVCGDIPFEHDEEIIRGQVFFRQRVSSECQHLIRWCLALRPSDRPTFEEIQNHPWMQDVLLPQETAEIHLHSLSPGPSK
inactive: nilotinib 0.059 | [1] -0.025 | dasatinib -0.033 | [2] 0.063 | [3] 0.112 | quisinostat -0.085 | tipifarnib 0.061 | [4] 0.038 | [6] -0.146

PDE4DIP (UniProt E9PS60)
inactive: nilotinib -0.074 | [1] 0.052 | dasatinib -0.158 | [2] -0.045 | [3] -0.073 | quisinostat -0.256 | tipifarnib 0.081 | [4] -0.205 | [6] -0.025

PIK3CD (UniProt O00329)
inactive: nilotinib 0.059 | [1] 0.006 | [2] 0.122 | [3] 0.151 | quisinostat -0.091 | tipifarnib -0.053 | [4] 0.02 | [5] 0.001 | [6] 0.127

PTK2 isoform 2 (UniProt Q05397)
inactive: dasatinib 0.014 | [3] 0.102 | [5] 0.034 | [6] -0.168

PFN3 (UniProt P60673)
inactive: nilotinib -0.104 | [1] 0.001 | [2] 0.033 | quisinostat -0.349 | tipifarnib -0.083 | [4] -0.044 | [5] -0.087

PRIMPOL (UniProt Q96LW4)
inactive: nilotinib 0.112 | [1] -0.089 | dasatinib 0.034 | [2] -0.15 | [3] -0.037 | quisinostat -0.039 | tipifarnib 0.17 | [4] 0 | [6] -0.126

PNPLA4 (UniProt P41247)
inactive: dasatinib 0.099 | [3] 0.194 | quisinostat 0.048 | [4] 0.037

PFN1 (UniProt I3L3D5)
inactive: nilotinib -0.009 | [1] -0.088 | [2] 0.108 | tipifarnib 0.006 | [5] 0.04

PRKDC (UniProt P78527)
inactive: nilotinib -0.015 | [1] -0.01 | [2] 0.188 | [3] 0.038 | quisinostat -0.093 | tipifarnib -0.011 | [4] 0.004 | [5] 0.123 | [6] -0.073

PHF14 (UniProt O94880)
Sequence of UniProt O94880 (O94880 whole entry, looked up): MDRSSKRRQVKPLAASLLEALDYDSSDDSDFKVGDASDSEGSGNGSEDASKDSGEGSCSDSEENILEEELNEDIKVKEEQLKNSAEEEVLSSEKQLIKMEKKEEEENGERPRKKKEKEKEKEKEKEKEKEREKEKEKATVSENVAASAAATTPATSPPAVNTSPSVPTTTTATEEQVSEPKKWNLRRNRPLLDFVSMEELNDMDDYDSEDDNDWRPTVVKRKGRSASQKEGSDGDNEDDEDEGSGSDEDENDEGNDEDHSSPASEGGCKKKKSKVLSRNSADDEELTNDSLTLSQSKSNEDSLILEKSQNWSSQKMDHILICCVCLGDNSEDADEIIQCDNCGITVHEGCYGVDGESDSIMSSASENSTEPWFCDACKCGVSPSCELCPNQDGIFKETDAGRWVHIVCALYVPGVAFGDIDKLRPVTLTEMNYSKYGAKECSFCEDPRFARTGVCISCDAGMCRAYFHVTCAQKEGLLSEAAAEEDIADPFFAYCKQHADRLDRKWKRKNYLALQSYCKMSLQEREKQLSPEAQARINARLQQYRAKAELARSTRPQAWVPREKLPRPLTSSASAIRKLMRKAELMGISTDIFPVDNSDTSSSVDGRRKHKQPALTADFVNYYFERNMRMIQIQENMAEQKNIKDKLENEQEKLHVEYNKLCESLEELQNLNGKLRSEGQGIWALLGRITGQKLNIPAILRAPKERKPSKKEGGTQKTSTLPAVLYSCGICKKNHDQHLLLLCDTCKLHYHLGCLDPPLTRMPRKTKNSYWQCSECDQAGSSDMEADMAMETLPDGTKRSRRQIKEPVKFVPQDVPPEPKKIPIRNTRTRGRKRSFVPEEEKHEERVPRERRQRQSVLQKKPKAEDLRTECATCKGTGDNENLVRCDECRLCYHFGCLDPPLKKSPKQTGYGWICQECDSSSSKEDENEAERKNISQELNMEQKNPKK
inactive: nilotinib -0.127 | [1] -0.203 | dasatinib -0.1 | [2] 0.082 | [3] 0.085 | tipifarnib 0.073 | [5] -0.077

POM121C (UniProt A8CG34)
inactive: [5] 0.022 | [6] -0.09

PPT2, A0A140T9Y1
inactive: nilotinib -0.054 | [1] 0.086 | [2] 0.089 | tipifarnib 0.1

PCBP2 (UniProt F8W0G4)
inactive: nilotinib 0.034 | [1] -0.092 | dasatinib -0.138 | [2] -0.154 | [3] 0 | tipifarnib -0.298 | [6] 0.053

PPM1H (UniProt Q9ULR3)
inactive: dasatinib 0 | [3] 0.001 | quisinostat -0.036 | [4] -0.041 | [5] 0 | [6] -0.07

PUF60 isoform 2 (UniProt Q9UHX1)
Sequence of UniProt Q9UHX1 (Q9UHX1 whole entry, looked up): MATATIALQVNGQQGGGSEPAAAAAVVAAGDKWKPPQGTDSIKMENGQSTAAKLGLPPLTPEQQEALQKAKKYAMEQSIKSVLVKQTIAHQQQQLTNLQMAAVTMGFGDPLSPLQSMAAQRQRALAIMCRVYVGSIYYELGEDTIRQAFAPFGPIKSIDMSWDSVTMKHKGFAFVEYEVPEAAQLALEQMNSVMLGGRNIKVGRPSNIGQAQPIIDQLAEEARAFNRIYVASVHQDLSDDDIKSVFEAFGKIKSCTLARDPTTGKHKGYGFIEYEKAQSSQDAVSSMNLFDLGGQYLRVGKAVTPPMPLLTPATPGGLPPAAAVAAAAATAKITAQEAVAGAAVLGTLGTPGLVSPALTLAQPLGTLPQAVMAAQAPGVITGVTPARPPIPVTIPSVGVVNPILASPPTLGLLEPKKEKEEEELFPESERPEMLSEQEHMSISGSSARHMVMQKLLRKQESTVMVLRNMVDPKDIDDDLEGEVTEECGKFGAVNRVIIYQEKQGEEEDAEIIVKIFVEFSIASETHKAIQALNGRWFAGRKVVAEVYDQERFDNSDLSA
inactive: nilotinib -0.011 | [1] -0.027 | [2] 0.05 | quisinostat 0.013 | tipifarnib 0.023 | [4] 0.017 | [5] -0.016 | [6] -0.184

NA (UniProt Q4G0T1)
inactive: dasatinib 0.054 | [3] 0.095 | quisinostat 0.034 | [4] 0.054 | [6] 0.062

PPP2CA (UniProt E7ESG8)
inactive: nilotinib 0.025 | [1] -0.108 | [2] -0.232 | tipifarnib 0.356

PCLAF (UniProt Q15004)
inactive: nilotinib -0.115 | [1] 0.081 | dasatinib 0.001 | [2] 0.02 | [3] -0.087 | quisinostat -0.044 | tipifarnib 0.018 | [4] -0.018 | [6] 0.094

PRKD3 (UniProt O94806)
inactive: nilotinib 0.054 | [1] -0.086 | [2] -0.03 | quisinostat -0.014 | tipifarnib 0.087 | [4] -0.174 | [5] 0.001 | [6] 0.054

PHGDH, A0A286YFE1
inactive: dasatinib 0.086 | [3] 0.258 | [5] -0.29

PPP2R3C (UniProt Q969Q6)
inactive: nilotinib -0.139 | [1] 0.057 | dasatinib -0.061 | [2] -0.13 | [3] -0.009 | tipifarnib 0.057 | [5] 0.038 | [6] 0.062

PFKFB4 (UniProt Q16877)
Sequence of UniProt Q16877 (Q16877 whole entry, looked up): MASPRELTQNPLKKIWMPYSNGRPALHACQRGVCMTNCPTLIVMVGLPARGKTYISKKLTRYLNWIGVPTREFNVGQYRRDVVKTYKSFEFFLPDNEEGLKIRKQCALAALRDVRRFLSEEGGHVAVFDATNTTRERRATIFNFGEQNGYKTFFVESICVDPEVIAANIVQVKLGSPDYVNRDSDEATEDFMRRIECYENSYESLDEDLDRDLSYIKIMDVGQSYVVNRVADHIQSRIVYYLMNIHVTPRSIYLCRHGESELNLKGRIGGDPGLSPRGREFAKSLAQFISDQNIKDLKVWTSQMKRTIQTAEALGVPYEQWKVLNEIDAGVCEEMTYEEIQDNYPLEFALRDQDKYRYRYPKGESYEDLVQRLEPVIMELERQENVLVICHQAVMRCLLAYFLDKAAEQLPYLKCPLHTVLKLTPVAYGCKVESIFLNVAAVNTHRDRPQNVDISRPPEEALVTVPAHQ
inactive: dasatinib 0.009 | [3] -0.045 | quisinostat 0.059 | [4] -0.024 | [5] 0.015 | [6] 0.013

PPP2R5B (UniProt Q15173)
Sequence of UniProt Q15173 (Q15173 whole entry, looked up): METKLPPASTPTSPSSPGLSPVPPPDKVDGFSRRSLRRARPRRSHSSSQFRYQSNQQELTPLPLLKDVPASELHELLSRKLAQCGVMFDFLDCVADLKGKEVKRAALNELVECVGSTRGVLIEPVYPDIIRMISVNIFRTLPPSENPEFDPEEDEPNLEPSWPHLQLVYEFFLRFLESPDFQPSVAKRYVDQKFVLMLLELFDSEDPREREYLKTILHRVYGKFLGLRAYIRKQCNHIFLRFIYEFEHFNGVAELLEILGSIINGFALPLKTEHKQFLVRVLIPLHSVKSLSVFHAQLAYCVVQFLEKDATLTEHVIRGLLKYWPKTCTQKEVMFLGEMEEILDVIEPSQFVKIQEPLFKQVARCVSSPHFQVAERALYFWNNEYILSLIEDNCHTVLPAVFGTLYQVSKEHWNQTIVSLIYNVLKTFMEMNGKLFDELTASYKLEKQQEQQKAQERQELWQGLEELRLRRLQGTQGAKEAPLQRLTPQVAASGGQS
inactive: dasatinib 0.018 | [3] 0.021 | quisinostat 0.058 | [4] -0.025 | [5] 0.011 | [6] -0.015

PREP (UniProt H0Y5Y0)
inactive: [5] -0.087

— the supplement of paper PMC10849652
